# Results from article PMC7862700, “An all-to-all approach to the identification of sequence-specific readers for epigenetic DNA modifications on cytosine”.
# How the values were obtained:
# Experiment in all cases: DAPPL (digital affinity profiling via proximity ligation, sequencing); 10 mM Tris-HCl pH 7.5, 50 mM NaCl, 1 mM DTT, 4% glycerol, room temperature, 30 min; GST-TFs on glutathione beads, 16-mer random dsDNA library, 0.1% formaldehyde crosslink after washing; high values mean tight binding
# FEV = target: T1, FEV (Homo sapiens, UniProt Q99581 1-238); conditions: protein: recombinant; tags: N-terminal GST; dsDNA, one strand shown
# T1 sequence: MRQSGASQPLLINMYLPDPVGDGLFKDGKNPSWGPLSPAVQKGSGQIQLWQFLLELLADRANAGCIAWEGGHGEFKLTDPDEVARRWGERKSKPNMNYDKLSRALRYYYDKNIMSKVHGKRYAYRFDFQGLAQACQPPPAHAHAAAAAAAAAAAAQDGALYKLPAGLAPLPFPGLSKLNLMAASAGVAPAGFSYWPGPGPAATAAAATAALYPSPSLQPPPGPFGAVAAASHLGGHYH
# How it was run: (§1)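 After expression in yeast as GST fusions, human transcription factors were bound to glutathione beads, DNA-barcoded and mixed with a tag-only sample. The pools were incubated with 200 nmole of a 16-mer random double-stranded DNA library in Tris/NaCl/DTT/glycerol buffer (30 min, room temperature), washed and crosslinked with 0.1% formaldehyde. Proximity ligation with BsaI/T4 ligase ran for 1 h at 37 °C, before PCR amplification and sequencing on an Illumina NextSeq500. Binding signal is a hexamer's read frequency for a factor divided by its frequency for the tag-only sample.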
# ETV5 = ETV5 (Homo sapiens, UniProt P41161 1-510); conditions: protein: recombinant; tags: N-terminal GST; dsDNA, one strand shown
# How it was run: as §1
# HSF1 = HSF1 (Homo sapiens, UniProt Q00613 1-529); conditions: protein: recombinant; tags: N-terminal GST; chain copies: 3; dsDNA, one strand shown
# How it was run: as §1
# SPIC = target: T2, SPIC (Homo sapiens, UniProt Q8N5J4 1-248); conditions: protein: recombinant; tags: N-terminal GST; dsDNA, one strand shown
# T2 sequence: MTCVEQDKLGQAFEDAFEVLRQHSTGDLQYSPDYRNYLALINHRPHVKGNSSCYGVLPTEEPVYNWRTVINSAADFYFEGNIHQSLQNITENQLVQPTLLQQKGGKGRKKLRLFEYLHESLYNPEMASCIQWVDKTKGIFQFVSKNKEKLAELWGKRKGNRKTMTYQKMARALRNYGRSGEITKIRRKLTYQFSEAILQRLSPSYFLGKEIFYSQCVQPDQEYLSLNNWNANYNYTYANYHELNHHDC
# How it was run: as §1
# ELF4 = ELF4 (Homo sapiens, UniProt Q99607 1-663); conditions: protein: recombinant; tags: N-terminal GST; dsDNA, one strand shown
# How it was run: as §1
# ELK4 = target: T3, ELK4 (Homo sapiens, UniProt P28324-2 1-405); conditions: protein: recombinant; tags: N-terminal GST; dsDNA, one strand shown
# T3 sequence: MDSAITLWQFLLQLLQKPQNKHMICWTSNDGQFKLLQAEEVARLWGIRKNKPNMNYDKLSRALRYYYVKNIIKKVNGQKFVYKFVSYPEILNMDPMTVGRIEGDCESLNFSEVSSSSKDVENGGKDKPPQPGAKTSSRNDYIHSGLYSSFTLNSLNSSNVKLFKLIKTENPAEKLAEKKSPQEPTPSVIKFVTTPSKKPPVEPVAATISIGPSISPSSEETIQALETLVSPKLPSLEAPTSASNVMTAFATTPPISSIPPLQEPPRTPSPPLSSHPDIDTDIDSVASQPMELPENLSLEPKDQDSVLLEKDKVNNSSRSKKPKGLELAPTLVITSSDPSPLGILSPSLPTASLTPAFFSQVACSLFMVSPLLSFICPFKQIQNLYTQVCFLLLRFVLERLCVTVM
# How it was run: as §1
# ETV2 = target: T4, ETV2 (Homo sapiens, UniProt O00321 1-342); conditions: protein: recombinant; tags: N-terminal GST; dsDNA, one strand shown
# T4 sequence: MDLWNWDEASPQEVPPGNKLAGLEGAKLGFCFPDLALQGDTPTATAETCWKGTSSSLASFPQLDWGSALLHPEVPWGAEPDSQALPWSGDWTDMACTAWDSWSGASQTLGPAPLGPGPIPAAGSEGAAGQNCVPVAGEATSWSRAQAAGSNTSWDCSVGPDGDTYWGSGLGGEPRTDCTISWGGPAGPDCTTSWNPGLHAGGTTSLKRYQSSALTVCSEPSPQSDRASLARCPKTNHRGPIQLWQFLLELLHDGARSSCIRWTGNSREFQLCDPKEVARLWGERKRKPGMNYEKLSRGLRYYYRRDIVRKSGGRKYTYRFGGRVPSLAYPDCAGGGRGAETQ
# How it was run: as §1
# ELF3 = target: T5, ELF3 (Homo sapiens, UniProt P78545 1-371); conditions: protein: recombinant; tags: N-terminal GST; dsDNA, one strand shown
# T5 sequence: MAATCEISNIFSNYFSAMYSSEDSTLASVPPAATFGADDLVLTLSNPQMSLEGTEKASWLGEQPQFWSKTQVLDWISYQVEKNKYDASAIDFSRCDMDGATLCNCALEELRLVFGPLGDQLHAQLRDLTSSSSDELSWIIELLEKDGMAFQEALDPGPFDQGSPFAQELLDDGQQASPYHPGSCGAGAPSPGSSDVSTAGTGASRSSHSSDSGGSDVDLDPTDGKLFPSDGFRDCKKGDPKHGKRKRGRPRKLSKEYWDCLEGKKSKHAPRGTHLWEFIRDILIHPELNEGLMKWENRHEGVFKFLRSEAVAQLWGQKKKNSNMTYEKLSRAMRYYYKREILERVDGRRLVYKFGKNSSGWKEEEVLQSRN
# How it was run: as §1
# CRX = CRX (Homo sapiens, UniProt O43186 1-299); conditions: protein: recombinant; tags: N-terminal GST; dsDNA, one strand shown
# How it was run: as §1
# ETV1 = ETV1 (Homo sapiens, UniProt P50549 1-477); conditions: protein: recombinant; tags: N-terminal GST; dsDNA, one strand shown
# How it was run: as §1
# ERF = target: T6, ERF (Homo sapiens, UniProt P50548 1-548); conditions: protein: recombinant; tags: N-terminal GST; dsDNA, one strand shown
# T6 sequence: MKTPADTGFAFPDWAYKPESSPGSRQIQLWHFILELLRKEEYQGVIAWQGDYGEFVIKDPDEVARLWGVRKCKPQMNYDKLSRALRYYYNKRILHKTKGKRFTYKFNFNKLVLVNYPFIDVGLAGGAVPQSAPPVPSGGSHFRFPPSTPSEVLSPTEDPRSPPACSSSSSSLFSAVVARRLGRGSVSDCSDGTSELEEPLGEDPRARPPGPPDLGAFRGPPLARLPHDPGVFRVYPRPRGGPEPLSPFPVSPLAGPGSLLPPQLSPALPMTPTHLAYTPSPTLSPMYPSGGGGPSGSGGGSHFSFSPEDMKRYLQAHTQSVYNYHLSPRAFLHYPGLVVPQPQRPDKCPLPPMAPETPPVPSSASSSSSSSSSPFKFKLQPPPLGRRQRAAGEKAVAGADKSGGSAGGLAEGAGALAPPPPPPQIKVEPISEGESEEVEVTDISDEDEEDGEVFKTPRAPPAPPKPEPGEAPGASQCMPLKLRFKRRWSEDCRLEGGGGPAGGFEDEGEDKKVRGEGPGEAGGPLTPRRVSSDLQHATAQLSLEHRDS
# How it was run: as §1
# ETV3L = target: T7, ETV3L (Homo sapiens, UniProt Q6ZN32 1-361); conditions: protein: recombinant; tags: N-terminal GST; dsDNA, one strand shown
# T7 sequence: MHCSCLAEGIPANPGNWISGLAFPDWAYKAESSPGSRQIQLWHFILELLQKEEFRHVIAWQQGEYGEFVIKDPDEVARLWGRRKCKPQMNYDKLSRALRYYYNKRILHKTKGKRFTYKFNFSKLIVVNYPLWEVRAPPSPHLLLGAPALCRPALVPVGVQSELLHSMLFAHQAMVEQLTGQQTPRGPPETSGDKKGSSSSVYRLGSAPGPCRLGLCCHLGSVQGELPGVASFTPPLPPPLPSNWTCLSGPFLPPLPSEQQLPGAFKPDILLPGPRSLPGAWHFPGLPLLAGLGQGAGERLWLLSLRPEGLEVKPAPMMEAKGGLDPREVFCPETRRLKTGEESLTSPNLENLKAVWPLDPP
# How it was run: as §1
# ETS2 = target: T8, ETS2 (Homo sapiens, UniProt P15036 1-469); conditions: protein: recombinant; tags: N-terminal GST; dsDNA, one strand shown
# T8 sequence: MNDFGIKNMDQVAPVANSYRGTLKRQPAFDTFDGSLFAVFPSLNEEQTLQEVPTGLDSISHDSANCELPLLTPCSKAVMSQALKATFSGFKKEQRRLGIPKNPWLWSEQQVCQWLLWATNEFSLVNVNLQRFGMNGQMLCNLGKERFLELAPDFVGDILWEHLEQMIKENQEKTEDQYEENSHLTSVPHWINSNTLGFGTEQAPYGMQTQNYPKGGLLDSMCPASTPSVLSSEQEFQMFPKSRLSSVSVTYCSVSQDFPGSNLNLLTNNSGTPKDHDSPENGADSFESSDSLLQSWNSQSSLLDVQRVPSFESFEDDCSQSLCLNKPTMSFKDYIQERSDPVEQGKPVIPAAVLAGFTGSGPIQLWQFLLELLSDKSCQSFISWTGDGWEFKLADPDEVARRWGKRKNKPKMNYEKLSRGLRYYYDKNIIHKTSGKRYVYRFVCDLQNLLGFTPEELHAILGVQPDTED
# How it was run: as §1
# SPDEF = target: T9, SPDEF (Homo sapiens, UniProt O95238 1-335); conditions: protein: recombinant; tags: N-terminal GST; dsDNA, one strand shown
# T9 sequence: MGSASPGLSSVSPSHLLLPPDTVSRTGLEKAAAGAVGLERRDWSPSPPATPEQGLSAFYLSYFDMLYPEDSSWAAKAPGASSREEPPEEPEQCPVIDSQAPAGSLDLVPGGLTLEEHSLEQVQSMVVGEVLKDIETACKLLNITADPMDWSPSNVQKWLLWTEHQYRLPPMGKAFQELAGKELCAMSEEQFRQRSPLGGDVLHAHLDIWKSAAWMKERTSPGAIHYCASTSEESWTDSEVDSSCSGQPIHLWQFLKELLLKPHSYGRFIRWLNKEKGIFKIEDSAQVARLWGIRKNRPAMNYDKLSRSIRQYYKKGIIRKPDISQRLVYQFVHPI
# How it was run: as §1
# ETV7 = target: T10, ETV7 (Homo sapiens, UniProt Q9Y603 1-341); conditions: protein: recombinant; tags: N-terminal GST; dsDNA, one strand shown
# T10 sequence: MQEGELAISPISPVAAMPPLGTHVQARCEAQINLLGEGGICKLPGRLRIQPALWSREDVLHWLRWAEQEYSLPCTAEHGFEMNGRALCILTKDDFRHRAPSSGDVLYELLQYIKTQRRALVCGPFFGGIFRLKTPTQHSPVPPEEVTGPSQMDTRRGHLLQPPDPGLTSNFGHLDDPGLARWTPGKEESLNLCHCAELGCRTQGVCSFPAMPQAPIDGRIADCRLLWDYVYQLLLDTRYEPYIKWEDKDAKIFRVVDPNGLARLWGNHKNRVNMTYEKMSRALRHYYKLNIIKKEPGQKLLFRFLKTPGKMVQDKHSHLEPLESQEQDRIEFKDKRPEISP
# How it was run: as §1
# ELF5 = target: T11, ELF5 (Homo sapiens, UniProt Q9UKW6-2 1-255); conditions: protein: recombinant; tags: N-terminal GST; dsDNA, one strand shown
# T11 sequence: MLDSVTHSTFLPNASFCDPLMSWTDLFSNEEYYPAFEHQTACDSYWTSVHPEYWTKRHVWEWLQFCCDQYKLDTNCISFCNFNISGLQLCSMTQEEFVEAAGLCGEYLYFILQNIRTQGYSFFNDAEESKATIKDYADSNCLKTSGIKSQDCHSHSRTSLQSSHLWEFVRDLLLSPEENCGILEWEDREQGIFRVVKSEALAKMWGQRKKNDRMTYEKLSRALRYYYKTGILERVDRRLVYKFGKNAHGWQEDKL
# How it was run: as §1
# ETV3 = target: T12, ETV3 (Homo sapiens, UniProt P41162-2 1-143); conditions: protein: recombinant; tags: N-terminal GST; dsDNA, one strand shown
# T12 sequence: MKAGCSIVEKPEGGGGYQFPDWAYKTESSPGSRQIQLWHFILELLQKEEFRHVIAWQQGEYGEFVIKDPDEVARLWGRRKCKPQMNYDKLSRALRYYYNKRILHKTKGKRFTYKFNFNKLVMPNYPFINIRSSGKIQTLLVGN
# How it was run: as §1
# ETV6 = ETV6 (Homo sapiens, UniProt P41212 1-452); conditions: protein: recombinant; tags: N-terminal GST; dsDNA, one strand shown
# How it was run: as §1
# Chain of CRX (O43186 whole entry): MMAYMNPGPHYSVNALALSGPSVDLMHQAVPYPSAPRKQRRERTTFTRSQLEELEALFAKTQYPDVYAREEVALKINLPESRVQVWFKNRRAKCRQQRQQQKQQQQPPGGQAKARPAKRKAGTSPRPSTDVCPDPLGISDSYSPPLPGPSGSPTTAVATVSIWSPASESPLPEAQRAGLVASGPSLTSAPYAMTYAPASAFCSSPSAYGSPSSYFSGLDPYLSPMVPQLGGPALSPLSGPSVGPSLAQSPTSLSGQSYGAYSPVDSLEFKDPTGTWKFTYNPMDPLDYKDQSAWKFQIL
# Chain of ETV6 (P41212 whole entry): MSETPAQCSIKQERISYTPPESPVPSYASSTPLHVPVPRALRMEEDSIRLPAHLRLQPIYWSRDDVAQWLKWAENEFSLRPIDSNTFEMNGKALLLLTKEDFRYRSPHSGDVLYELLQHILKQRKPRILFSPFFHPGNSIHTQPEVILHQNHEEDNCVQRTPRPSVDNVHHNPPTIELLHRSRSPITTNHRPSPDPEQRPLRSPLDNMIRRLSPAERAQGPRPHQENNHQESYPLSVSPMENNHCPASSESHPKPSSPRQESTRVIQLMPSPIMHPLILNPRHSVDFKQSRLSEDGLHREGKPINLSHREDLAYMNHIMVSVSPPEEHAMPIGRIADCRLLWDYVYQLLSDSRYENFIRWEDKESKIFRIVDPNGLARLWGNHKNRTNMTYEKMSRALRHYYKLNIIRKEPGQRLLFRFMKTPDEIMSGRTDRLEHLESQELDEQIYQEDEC
# Chain of HSF1 (Q00613 whole entry): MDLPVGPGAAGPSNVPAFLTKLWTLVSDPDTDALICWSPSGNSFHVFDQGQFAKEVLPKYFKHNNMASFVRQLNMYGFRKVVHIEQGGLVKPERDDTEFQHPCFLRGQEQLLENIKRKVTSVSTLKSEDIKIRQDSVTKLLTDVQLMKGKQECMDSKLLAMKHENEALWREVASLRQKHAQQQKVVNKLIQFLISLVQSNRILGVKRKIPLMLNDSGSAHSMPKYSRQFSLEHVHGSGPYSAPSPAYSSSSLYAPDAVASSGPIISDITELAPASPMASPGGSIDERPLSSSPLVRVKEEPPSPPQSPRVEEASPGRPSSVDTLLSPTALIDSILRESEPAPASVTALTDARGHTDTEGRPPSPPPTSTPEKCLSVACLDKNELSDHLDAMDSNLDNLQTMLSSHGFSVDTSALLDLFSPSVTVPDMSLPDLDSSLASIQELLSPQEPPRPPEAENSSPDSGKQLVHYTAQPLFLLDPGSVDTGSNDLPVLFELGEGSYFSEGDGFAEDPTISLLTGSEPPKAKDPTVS
# Chain of ETV1 (P50549 whole entry): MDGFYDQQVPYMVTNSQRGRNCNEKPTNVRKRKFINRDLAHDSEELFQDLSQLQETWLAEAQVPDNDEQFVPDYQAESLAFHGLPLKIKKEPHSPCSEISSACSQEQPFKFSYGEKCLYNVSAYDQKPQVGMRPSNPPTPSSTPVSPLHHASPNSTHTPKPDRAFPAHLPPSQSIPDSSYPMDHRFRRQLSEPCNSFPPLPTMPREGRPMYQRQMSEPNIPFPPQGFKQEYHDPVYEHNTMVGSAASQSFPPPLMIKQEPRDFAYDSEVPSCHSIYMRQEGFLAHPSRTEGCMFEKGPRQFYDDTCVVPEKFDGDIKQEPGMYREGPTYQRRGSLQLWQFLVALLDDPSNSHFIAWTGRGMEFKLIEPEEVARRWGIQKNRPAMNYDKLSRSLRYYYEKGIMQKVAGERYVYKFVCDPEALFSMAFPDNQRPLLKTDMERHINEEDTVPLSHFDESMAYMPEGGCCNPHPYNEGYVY
# Chain of ETV5 (P41161 whole entry): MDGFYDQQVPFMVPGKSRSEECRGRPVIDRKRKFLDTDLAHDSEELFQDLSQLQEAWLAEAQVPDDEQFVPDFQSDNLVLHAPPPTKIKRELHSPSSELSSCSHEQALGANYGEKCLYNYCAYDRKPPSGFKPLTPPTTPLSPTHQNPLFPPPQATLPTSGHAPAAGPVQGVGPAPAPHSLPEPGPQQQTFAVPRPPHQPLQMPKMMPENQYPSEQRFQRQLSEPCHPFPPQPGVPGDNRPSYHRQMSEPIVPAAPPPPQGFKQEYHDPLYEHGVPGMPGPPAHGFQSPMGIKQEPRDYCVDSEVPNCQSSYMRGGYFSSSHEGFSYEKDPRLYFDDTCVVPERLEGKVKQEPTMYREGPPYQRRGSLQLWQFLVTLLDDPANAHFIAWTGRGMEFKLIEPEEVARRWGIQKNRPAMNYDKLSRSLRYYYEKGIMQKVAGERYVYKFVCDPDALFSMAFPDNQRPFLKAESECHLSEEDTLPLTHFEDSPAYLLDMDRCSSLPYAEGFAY
# Chain of ELF4 (Q99607 whole entry): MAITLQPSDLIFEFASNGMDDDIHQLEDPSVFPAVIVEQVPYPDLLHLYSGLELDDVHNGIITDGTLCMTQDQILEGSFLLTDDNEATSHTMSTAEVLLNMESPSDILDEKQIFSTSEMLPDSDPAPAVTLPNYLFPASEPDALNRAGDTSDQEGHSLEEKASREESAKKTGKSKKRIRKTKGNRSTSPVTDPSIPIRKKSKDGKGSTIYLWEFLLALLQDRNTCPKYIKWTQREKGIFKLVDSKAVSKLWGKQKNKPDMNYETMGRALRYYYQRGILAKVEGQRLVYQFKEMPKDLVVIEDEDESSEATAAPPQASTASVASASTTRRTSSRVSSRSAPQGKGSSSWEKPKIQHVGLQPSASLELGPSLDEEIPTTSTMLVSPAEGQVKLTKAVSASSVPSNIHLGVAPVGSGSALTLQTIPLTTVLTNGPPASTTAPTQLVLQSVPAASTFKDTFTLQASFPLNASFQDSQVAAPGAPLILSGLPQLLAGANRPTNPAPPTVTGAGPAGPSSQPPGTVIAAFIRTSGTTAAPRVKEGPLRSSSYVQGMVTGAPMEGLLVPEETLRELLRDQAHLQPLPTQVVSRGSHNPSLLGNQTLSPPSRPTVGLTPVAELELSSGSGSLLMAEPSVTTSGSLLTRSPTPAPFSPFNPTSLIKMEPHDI
sequence,measurement,setting,value
AGCTCC,binding signal,FEV,"1.26 fold enrichment (6-mer frequency, TF over GST control)"
same,binding signal,ETV5,"1.29 fold enrichment (6-mer frequency, TF over GST control)"
same,binding signal,HSF1,"1.22 fold enrichment (6-mer frequency, TF over GST control)"
same,binding signal,SPIC,"1.26 fold enrichment (6-mer frequency, TF over GST control)"
same,binding signal,ELF4,"1.43 fold enrichment (6-mer frequency, TF over GST control)"
same,binding signal,ELK4,"1.16 fold enrichment (6-mer frequency, TF over GST control)"
same,binding signal,ETV2,"1.35 fold enrichment (6-mer frequency, TF over GST control)"
same,binding signal,ELF3,"1.33 fold enrichment (6-mer frequency, TF over GST control)"
same,binding signal,CRX,"1.3 fold enrichment (6-mer frequency, TF over GST control)"
same,binding signal,ETV1,"1.29 fold enrichment (6-mer frequency, TF over GST control)"
same,binding signal,ERF,"1.24 fold enrichment (6-mer frequency, TF over GST control)"
same,binding signal,ETV3L,"1.25 fold enrichment (6-mer frequency, TF over GST control)"
same,binding signal,ETS2,"1.33 fold enrichment (6-mer frequency, TF over GST control)"
same,binding signal,SPDEF,"1.4 fold enrichment (6-mer frequency, TF over GST control)"
same,binding signal,ETV7,"1.17 fold enrichment (6-mer frequency, TF over GST control)"
same,binding signal,ELF5,"1.2 fold enrichment (6-mer frequency, TF over GST control)"
same,binding signal,ETV3,"1.22 fold enrichment (6-mer frequency, TF over GST control)"
same,binding signal,ETV6,"1.32 fold enrichment (6-mer frequency, TF over GST control)"
